Measured values taken from PubChem BioAssay (Tox21).
Records with an inconclusive call do not appear. Entries that show only a call come without a potency. Unmarked numbers belong to inactive results. The source made the active and inactive calls. Unless noted, calls come from the whole dose curve; as a rule, active = well fitted curve in the direction sought with a large enough effect in the repeat runs; inconclusive = weak or mixed curves; inactive = no such curve, though single readings can be large; an effect the other way counts as inactive or inconclusive.

Experiments:
[1] = qHTS assay to identify small molecule agonists of the vitamin D receptor (VDR) signaling pathway - cell viability counter screen (AID 743224); note: series mostly up to about 63 µM; nearly all actives have a fitted effect of over 50% in size
Method in brief: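 Luminescence from CellTiter-Glo, read after 30 min at room temperature, reports viability of VDR-bla cells treated with compounds for 16 h at 37C in the wells used for the beta-lactamase FRET read.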

[2] = qHTS assay to identify small molecule antagonists of the vitamin D receptor (VDR) signaling pathway - cell viability counter screen (AID 743225); note: nearly all actives have a fitted effect of over 50% in size
Method in brief: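 Same-well multiplex: following 16 h treatment of HEK 293T cells carrying a UAS-driven beta-lactamase reporter with compound and agonist (3 nM final), and a 2 h FRET substrate step, CellTiter-Glo was added and luminescence read after 30 min.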

[3] = qHTS assay to identify small molecule agonists of the NFkB signaling pathway (AID 1159509; active = well fitted curve in the direction sought with a large enough effect in the signal ratio in the repeat runs, not every such curve was filed as active; the % refers to the signal ratio; note: series mostly up to about 61 µM)
Method in brief: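 NFkB-bla ME-180 cells with a beta-lactamase reporter under an NF-kB response element were plated overnight, treated with compounds in DMSO for 5 hr at 37 C, then loaded with FRET substrate for 1.5 hr at room temperature.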

[4] = qHTS assay to identify small molecule agonists of the endoplasmic reticulum stress response signaling pathway (AID 1159516; active = well fitted activation curve with a large enough effect in the signal ratio in the repeat runs, not every such curve was filed as active; the % refers to the signal ratio)
Method in brief: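 Read-out is beta-lactamase cleavage of a FRET substrate (405 nm excitation; 460 and 530 nm emissions) in ESRE-bla HeLa cells after a 5 hr compound exposure at 37 C. Substrate incubation ran 2 hr at room temperature.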

[5] = qHTS assay to identify small molecule agonists of the endoplasmic reticulum stress response signaling pathway - cell viability counter screen (AID 1159517; calls by dose curve;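 note: HeLa cells carrying an ER stress response element beta-lactamase reporter; series mostly up to about 61 µM; nearly all actives have a fitted effect of over 50% in size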)
Method in brief: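 Counter-screen wells were identical to the reporter wells. Cells were plated at 1,500 per well and dosed for 5 hr, then read for luminescence 30 min after CellTiter-Glo addition.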

[6] = qHTS assay to identify small molecule antagonists of the retinoid-related orphan receptor gamma (ROR-gamma) signaling pathway - cell viability counter screen (AID 1159520); note: nearly all actives have a fitted effect of over 50% in size; note: potency is the fitted concentration of half-maximal effect
Method in brief: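 Tet-on ROR gamma CHO cells were given compounds for 2 hr, then doxycycline hyclate at 1 uM final, and incubated 16 hr at 37 C. Viability was measured as ATP content by CellTiter-Glo luminescence.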

[7] = qHTS assay to identify small molecule agonists of the AP-1 signaling pathway - cell viability counter screen (AID 1159525; calls by dose curve; note: nearly all actives have a fitted effect of over 55% in size)
Method in brief: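 AP-1-bla ME-180 cells in Opti-MEM with 0.5% dialyzed FBS, compound exposure 5 h at 37 C in 15-point titration. Viability read in the same wells as ATP content by CellTiter-Glo luminescence, normalised to tetra-n-octylammonium bromide and DMSO controls.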

[8] = qHTS assay to identify small molecule agonists of the AP-1 signaling pathway (AID 1159526; calls by dose curve)
[9] = biological target: Nuclear receptor ROR-gamma (Homo sapiens) (UniProt P51449); assay: qHTS assay to identify small molecule antagonists of the retinoid-related orphan receptor gamma (ROR-gamma) signaling pathway (AID 1159521; note: nearly all actives have a fitted effect of over 50% in size; note: potency is the fitted concentration of half-maximal effect)
Method in brief: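 Inducible-expression reporter assay: doxycycline (1 uM final) switched on RORγ in CHO cells bearing a ROR response element-luciferase construct, with test compounds present from 2 h beforehand. Decreased luminescence after 16 h defined antagonist activity.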

[10] = qHTS assay to identify small molecule agonists of the NFkB signaling pathway - cell viability counter screen (AID 1159515; calls by dose curve; note: series mostly up to about 61 µM; nearly all actives have a fitted effect of over 55% in size)
Method in brief: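 Luminescence from CellTiter-Glo (30 min, room temperature) gives viability, measured in the same wells as the beta-lactamase reporter read. Cells were NFkB-bla ME-180, 2,000 per well, treated 5 hr with compounds.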

| Structure (SMILES) | Potency [1] | Potency [2] | outcome [3] | outcome [4] | outcome [5] | Potency [6] | outcome [7] | Potency [8] | Potency [9] | outcome [10] |
| --- | --- | --- | --- | --- | --- | --- | --- | --- | --- | --- |
| CC(=O)OC1C2(C)CCC(C2)C1(C)C (stereo not drawn) | inactive | inactive | inactive | inactive | inactive | inactive | inactive | inactive |  |  |
| Cc1ccc([N+](=O)[O-])c(N)c1 | inactive | inactive | inactive | inactive | inactive | inactive | inactive |  | inactive |  |
| O=C(O[C@@H](C(=O)O)[C@@H](OC(=O)c1ccccc1)C(=O)O)c1ccccc1 | inactive | inactive | inactive | inactive | inactive | inactive | inactive | inactive |  |  |
| O=[N+]([O-])c1nccn1CO[C@@H](CO)[C@H](O)CO | inactive | inactive | inactive | inactive | inactive | inactive |  | inactive | inactive |  |
| O=C(CCCl)NCc1ccccc1 |  | inactive | inactive | inactive | inactive | inactive | inactive | inactive |  |  |
| CC1=NN(c2cc(Cl)c(S(=O)(=O)O)cc2Cl)C(=O)C1N=Nc1ccc(S(=O)(=O)O)cc1 (stereo not drawn) | inactive | inactive | inactive | inactive | inactive | inactive | inactive |  | inactive |  |
| C=Cc1ccccc1 | inactive | inactive | inactive | inactive | inactive | inactive | inactive | inactive |  |  |
| Cc1c(N)cccc1N | inactive | inactive | inactive | inactive | inactive | inactive |  | inactive | inactive |  |
| CC(=O)O[C@H]1CC[C@@]2(C)C(=CC[C@@H]3[C@@H]2CC[C@]2(C)C(C(C)=O)=CC[C@@H]32)C1 | inactive | inactive | inactive | inactive | inactive | inactive | inactive | inactive |  |  |
| CCCCCCOc1ccc(N)cc1 |  | inactive | inactive | inactive | inactive | inactive | inactive |  | inactive |  |
| Cc1cn([C@@H]2O[C@H](CO)[C@@H](O)[C@@H]2F)c(=O)[nH]c1=O | inactive | inactive | inactive | inactive | inactive | inactive | inactive | inactive |  |  |
| CC1=C2[C@H](/C=C(\C)C(=O)O)CC[C@@H](C)[C@H]2CC1 | inactive | inactive | inactive | inactive | inactive | inactive | inactive |  | inactive |  |
| CCN(CC)CCNC(=O)COc1ccc(Cl)cc1 | inactive | inactive | inactive | inactive | inactive | inactive | inactive | inactive |  |  |
| Cn1cnc2c(F)c(Nc3ccc(Br)cc3Cl)c(C(=O)NOCCO)cc21 | inactive | inactive | inactive | inactive | inactive | inactive | inactive | inactive |  |  |
| CN(CCCN1c2ccccc2CCc2ccccc21)CC(=O)c1ccc(Cl)cc1 | inactive | inactive | inactive | inactive | inactive | 29.8 µM (active) | inactive |  | inactive |  |
| CN1CCC[C@@H]1Cc1c[nH]c2ccc(CCS(=O)(=O)c3ccccc3)cc12 | inactive | inactive | inactive | inactive | inactive | inactive | inactive |  | inactive |  |
| CC[C@H]1CC[C@H](NCc2cc3c(cc2OC)[C@H]2C[C@H]2C(=O)N3C)[C@H](c2ccccc2)N1 |  | inactive | inactive | inactive | inactive | inactive | inactive |  | 30.6 µM (active) |  |
| O=C1N(c2ccccc2)c2ccccc2C1(Cc1ccncc1)Cc1ccncc1 | inactive | inactive | inactive | inactive | inactive | inactive |  | inactive | inactive |  |
| CCC/C=C/CO | inactive | inactive |  | inactive | inactive | inactive |  | inactive |  | inactive |
| CC(Oc1c(Cl)cccc1Cl)C1=NCCN1 (stereo not drawn) | inactive | inactive | inactive | inactive | inactive | inactive | inactive |  | inactive |  |
| O=Cc1ccc(O)c(O)c1O |  | inactive | inactive | inactive | inactive | inactive | inactive |  | inactive |  |
| CC(C)(CO)[C@@H](O)C(=O)NCCC(=O)O | inactive | inactive | inactive | inactive | inactive | inactive | inactive | inactive |  |  |
| Cc1nc(-c2ccccn2)ncc1C(=O)Nn1cc(C)c2cc(F)ccc21 | inactive | inactive | inactive | inactive | inactive | inactive | inactive |  | inactive |  |
| CCOC(=O)CS | inactive |  | inactive | inactive | inactive | inactive | inactive |  | inactive |  |
| CC(C)=CCCC(C)CCOC=O (stereo not drawn) |  | inactive | inactive | inactive | inactive | inactive | inactive |  | inactive |  |
| CN1CCN(N)CC1 | inactive | inactive | inactive | inactive | inactive | inactive |  | inactive | inactive |  |
| Clc1cccc(-c2cc(Cl)cc(Cl)c2)c1 | inactive | inactive | inactive | inactive | inactive | inactive |  |  | inactive |  |
| NCCC(O)(P(=O)(O)O)P(=O)(O)O |  | inactive | inactive | inactive | inactive | inactive | inactive | inactive |  |  |
| CCc1cc(Cl)c(OC)c(C(=O)NC[C@@H]2CCCN2CC)c1O | inactive | inactive | inactive | inactive | inactive | inactive | inactive |  | inactive |  |
